According to PubChem BioAssay AID686979 (National Center for Advancing Translational Sciences (NCATS), 2013):
About 50,000 (12%) of roughly 420,000 compounds were called active. Another 26% or so got no clear call; they are omitted. Calls follow the shape of the dose curve; as a rule, active = well fitted inhibition curve with a large enough effect; inconclusive = small, poorly fitted or top-dose-only effect; inactive = flat fitted curve, though single readings scatter. What follows is part of a selection rich in actives, with near analogues and random picks from the rest. Where a call stands in place of a potency, no number is given.

assay: qHTS for Inhibitors of human tyrosyl-DNA phosphodiesterase 1 (TDP1): qHTS in cells in presence of CPT; settings: chicken DT40 Tdp1-/-;hTDP1 cells + 20 nM CPT, ATP luminescence, 48 h; series mostly up to 46.2 µM; also: nearly all actives have a fitted effect of over 55% in size
Summary of the method: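 Cell growth measured by CellTiter-Glo luminescence after a minimum 48 h, 37 C compound exposure with 20 nM CPT in Tdp1-knockout DT40 cells stably expressing hTDP1, seeded 400/well; qHTS titration format.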
Potency is read from the fitted curve at half-maximal effect.

| Compound | Potency |
| --- | --- |
| CC1(C)S[C@@H]2[C@H](NC(=O)COc3ccccc3)C(=O)N2C1C(=O)OCc1ccccc1 (stereo partly specified) | inactive |
| COc1cc(/C=C/C(=O)OCC(=O)NCCCc2ccccc2)ccc1O | inactive |
| CC(=O)NCC(=O)N1CCCC(C(=O)c2ccc3c4c(cccc24)CC3)C1 (stereo unspecified) | inactive |
| CCC(=O)N1CCc2cc(S(=O)(=O)NC(C(=O)NCCc3ccc(C)cc3)C(C)C)ccc21 (stereo unspecified) | inactive |
| CCC(C)NC(=O)Cn1c(=O)n(-c2ccc(Cl)cc2)c(=O)c2c3c(sc21)CCCC3 (stereo unspecified) | inactive |
| Cc1ccc(C(=O)Cc2nnc(C)s2)cc1 | inactive |
| CC(=O)c1ccc(N2CCN(c3nc4c(S(=O)(=O)c5ccccc5)nnn4c4ccc(Cl)cc34)CC2)cc1 | inactive |
| CC(=C/c1ccccc1)/C=N/NC(=O)c1cc(C)oc1C | inactive |
| CC(C)NS(=O)(=O)c1ccc(CCC(=O)N2CCOCC2)cc1 | inactive |
| Cc1ccc2c(c1)N(CC(=O)N1CCC(O)CC1)C(=O)CO2 | inactive |
| C=CCn1c(CCNC(=O)c2ccccc2F)nnc1SCC(=O)Nc1ccc(OC)cc1 | inactive |
| CCOc1ccc(C(=O)NC2CCN(C(=O)Nc3ccccc3OC)CC2)cc1 | inactive |
| Cc1ccc(NC(=O)CN(C)C(=O)Cn2nnc(-c3ccccc3)n2)cc1 | inactive |
| O=C1NN(c2ccccc2)C(=O)/C1=C/c1ccc(-c2cccc(C(=O)O)c2)o1 | inactive |
| Cc1ccc(SCC(=O)NNC(=O)c2ccc(S(C)(=O)=O)cc2)cc1 | inactive |
| COc1ccc(C(=O)NCC(c2ccc(N(C)C)cc2)N2CCc3ccccc32)c(OC)c1 (stereo unspecified) | 18.4 µM (active) |
| Cc1ccc(NC(=O)C(C)OC(=O)C2CC3CCCC(C2)C3=O)cc1S(=O)(=O)N1CCOCC1 (stereo unspecified) | inactive |
| CC[C@@H]1CCCCc2ccccc2[C@@H](C(=O)C[C@H](O)CC(C)=O)OC1=O | inactive |
| COc1ccc(-n2c(=O)c3ccccc3n(Cc3ccccc3Cl)c2=O)cc1 | inactive |
| O=C(NCC1CCCO1)c1cc(-c2ccccc2)nc2ccccc12 (stereo unspecified) | inactive |
| CCCCN(C)c1ccc([N+](=O)[O-])cc1 | inactive |
| COc1cc(CNC2CCCC2)c(Br)cc1OCc1ccccc1 | 20.6 µM (active) |
| O=C1c2oc3ccccc3c(=O)c2C(c2cccc(O)c2)N1c1ccccn1 (stereo unspecified) | 20.6 µM (active) |
| Cc1nc2sccn2c(=O)c1S(=O)(=O)NCCc1ccccc1 | inactive |
| O=C(Nc1ccccc1-c1ccccc1)c1ccccc1[N+](=O)[O-] | inactive |
| Fc1ccc2[nH]c3c(N4CCN(Cc5ccc6c(c5)OCO6)CC4)ncnc3c2c1 | 2.31 µM (active) |

| Compound | Potency |
| --- | --- |
| COc1ccc(CNC(=O)c2nnn(CC(=O)Nc3cc(C)cc(C)c3)c2N)cc1 | inactive |
| O=C(NCCN1CCOCC1)c1cnn(-c2nccc(-c3cccs3)n2)c1C1CC1 | inactive |
| COCC(=O)Nc1c(I)c(C(=O)NCC(O)CO)c(I)c(C(=O)N(C)CC(O)CO)c1I (stereo unspecified) | inactive |
| COc1ccc(Cc2nnc(SCC(=O)Nc3ccc(C)c(C)c3)o2)cc1OC | inactive |
| O=C(CN1CCN(c2ccc(F)cc2)CC1)Nc1ccccc1 | inactive |
| CCOC(=O)C1=C(CC)Nc2ccccc2N=C1NC(=O)c1cccc(S(=O)(=O)N2CCCC2)c1 | inactive |
| N#Cc1cccc(Nc2c3c(nc4ccccc24)CCCC3)c1 | 18.4 µM (active) |
| NC(=O)C1CCN(CC(O)CSc2ccc(F)cc2)CC1 (stereo unspecified) | inactive |
| Cc1ccc2[nH]c(C(=O)O)c(NC(=O)c3ccccc3[N+](=O)[O-])c2c1 | inactive |
| COCCOC(=O)C1=C(C)NC(=O)NC1c1cc2c(cc1Br)OCO2 (stereo unspecified) | inactive |
| COc1cc2c(=O)c(S(=O)(=O)c3ccc(C(C)C)cc3)cn(Cc3ccccc3C)c2cc1OC | 6.51 µM (active) |
| N#CCCN(C(=O)COC(=O)c1ccc(S(=O)(=O)N2CCCCCC2)cc1)c1ccccc1 | inactive |
| COc1ccc(-c2cc(NC=O)c3ncc(-c4ccccc4)n3c2)cc1OC | 6.51 µM (active) |
| CCCCOc1ccc(N(CC(=O)NC(C)C)C(=O)CCC(=O)Nc2ccccn2)cc1 | inactive |
| O=C(COC(=O)c1ncc(Cl)c(Cl)c1Cl)NC1CCS(=O)(=O)C1 (stereo unspecified) | inactive |
| CCOC(=O)c1cc2n(c1N)-c1ccccc1C2=O | inactive |
| O=c1[nH]snc1-c1c(Cl)cccc1Cl | inactive |
| CCC(=O)Nc1c(C(=O)N2CCN(c3ccc(F)cc3)CC2)oc2ccccc12 | 13 µM (active) |
| CN1CC(=O)N=C1N | inactive |
| O=C(CCC(=O)NNc1nc2ccccc2c2nc(-c3ccccc3)nn12)NCCCN1CCCC1=O | inactive |
| Cc1ccc(NC(=O)CN2CCCCC2)c2c1CC(C)(C)O2 | inactive |
| CCOC(=O)N1CCN(S(=O)(=O)N2CCCC(C(=O)NCCCN3CCC(C)CC3)C2)CC1 (stereo unspecified) | inactive |
| CC(=O)NC(Cc1c[nH]c2ccccc12)C(=O)NCCc1ccccc1 (stereo unspecified) | inactive |
| COc1ccc(N2CCN(C(=O)CN3C(=O)COc4ccccc43)CC2)cc1 | inactive |
| Cc1ccc(C(=O)OCC(=O)NC(=O)Cc2ccccc2)c(O)c1 | inactive |
